Out of some 330,000 compounds screened, about 5,800 (1.8%) were called active. For the sample, actives were picked, then their nearest neighbours and some compounds at random. A number with no mark means an inactive call. No stated cut-off is given here; in the data, active means inhibition mostly above about 38% (no sharp cut-off); inactive means mostly below about 40%.

Chain of Orexin/Hypocretin receptor type 1 (Homo sapiens) (O43613 whole entry, looked up): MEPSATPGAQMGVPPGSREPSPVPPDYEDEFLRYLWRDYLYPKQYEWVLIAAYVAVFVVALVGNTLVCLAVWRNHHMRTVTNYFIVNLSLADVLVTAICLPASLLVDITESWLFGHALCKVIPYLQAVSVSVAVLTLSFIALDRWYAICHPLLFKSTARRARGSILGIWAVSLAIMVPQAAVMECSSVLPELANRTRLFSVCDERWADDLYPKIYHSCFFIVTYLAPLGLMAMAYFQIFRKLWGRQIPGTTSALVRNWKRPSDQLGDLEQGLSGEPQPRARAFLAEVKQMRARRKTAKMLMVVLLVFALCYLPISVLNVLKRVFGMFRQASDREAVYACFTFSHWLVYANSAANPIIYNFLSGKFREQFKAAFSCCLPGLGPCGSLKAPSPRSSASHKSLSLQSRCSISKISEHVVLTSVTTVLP

The assay concerns the target Orexin/Hypocretin receptor type 1 (Homo sapiens) (UniProt O43613). Description: blocks the human orexin 1 receptor (AID 485270).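 Further: 0% = agonist challenge alone and 100% = reference antagonist.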 The conditions noted are these: OX1R-expressing cells, FRET antagonist read-out; at 6.6 µM; active compounds read high.
Regarding `COc1ccc(S(=O)(=O)N2CCN(c3cnccn3)CC2)cc1`, the inhibition was 16.4%.

Take `CC[C@@H](C)[C@@H]1CN([C@@H](C)CN2CCC[C@H]2CN2C(N)=NC[C@H]2C(C)C)C(=N)N1CCc1ccc(Cl)c(Cl)c1`: the inhibition is -3.86%.

On to `CCC(=O)N(Cc1cc2cc(OC)ccc2[nH]c1=O)c1ccccc1C`, for which the inhibition was 4.09%.

Take `c1ccc(-c2nc(NCc3ccco3)c3ccccc3n2)cc1`: the inhibition was 81.6% (active).

Take `Cc1ccc(C(=O)OCC(=O)N2CCCCCC2)cc1S(=O)(=O)N1CCOCC1`: the inhibition was 24.3%.

With `C=CC[C@@H](CC(=O)N[C@H](CO)Cc1ccccc1)C(=O)N[C@@H](COC(=O)[C@@H](CC=C)Cc1ccc(F)cc1)Cc1c[nH]c2ccccc12`, the inhibition is 5.38%.

Regarding `CCOc1ccc(N2CC(C(=O)NCCN3C(=O)S/C(=C\c4cccnc4)C3=O)CC2=O)cc1` (configuration not stated), the inhibition is 55.7% (active).

On to `O=C(Nc1ccc(N2CCOCC2)cc1)c1cccc(S(=O)(=O)N2CCOCC2)c1`, for which the inhibition is 1.87%.

Regarding `Cc1ccc(C(=O)N2CCN(C(=O)N3CCOCC3)CC2)cc1`, the inhibition was 5.22%.

Regarding `CCc1ccc(C2C(C#N)=C(N)Oc3n[nH]c(CC(=O)OC)c32)cc1` (configuration not stated), the inhibition is 1.71%.

For `COc1ccc(C(=O)NC2CC(C)(C)Cc3c2cnn3-c2ccccc2)c(OC)c1` (configuration not stated), the inhibition is 34.6%.

`CC(=O)N/N=C/c1cc2c(cc1[N+](=O)[O-])OCO2`: the inhibition was 98.3% (active).

As for `Cc1ccccc1N1CC(C(=O)Nc2ccc(S(=O)(=O)N3CCCC3)cc2)CC1=O` (configuration not stated), the inhibition is 15.4%.

Take `O=C(NCc1cccnc1)c1cc(S(=O)(=O)N2CCOCC2)c(Cl)cc1Cl`: the inhibition is 2.88%.

On to `Cc1noc(C)c1NC(=O)Nc1ccc2c(c1)C(=O)N([C@H](C)CO)C[C@H](C)[C@@H](CN(C)S(=O)(=O)c1cn(C)cn1)O2`, for which the inhibition is 0.36%.

For `COc1ccc(C(=O)NCc2ccccc2C)cc1S(=O)(=O)NC1CCCC1`, the inhibition was 8.7%.

For `CCN(C(=O)COC(=O)CCC(=O)c1cccs1)C1CCCCC1`, the inhibition is 3.19%.

`Cc1ccc2c(c1)C(c1ccccc1)N(C(=O)c1ccc(S(=O)(=O)N3CCOCC3)cc1)CC(=O)N2` (configuration not stated): the inhibition was 7.06%.

In the case of `CCOc1ccccc1OCC(=O)Nc1ccccc1C(=O)NC1CC1`, the inhibition is 9.29%.

Turning to `O=C(CSc1nnc(-c2ccncc2)o1)Nc1cccc(Cl)c1`, the inhibition was 4.25%.

Consider `CC(=O)C(CC(=O)N1CCCC1)C(=O)Nc1ccc(Cl)cc1` (configuration not stated), for which the inhibition was -2.02%.

As for `Cc1nc2nc(SCC(=O)Nc3cccc(F)c3)[nH]c2cc1Br`, the inhibition was 57.5% (active).

With `CCCOc1ccc(/C(O)=C2/C(=O)C(=O)N(CCN(C)C)C2c2ccc(OC)c(OC)c2)cc1` (configuration not stated), the inhibition was 31.1%.

Consider `COc1ccc(CCn2c(NCCCN3CCOCC3)nc3c2c(=O)[nH]c(=O)n3C)cc1`, for which the inhibition is 101% (active).

Take `O=C(O)c1cccc(NC(=S)N/N=C/c2c[nH]c3ccccc23)c1`: the inhibition was 18.9%.

With `CC(=O)c1ccc(OC(=O)N2CCOCC2)cc1`, the inhibition was 0.24%.

Turning to `COc1cc(C(=S)N2CCOCC2)cc(OC)c1OC(=O)c1cc([N+](=O)[O-])c(C)c([N+](=O)[O-])c1`, the inhibition is 8.29%.

`c1ccc2sc(NN=C3CCCC3)nc2c1`: the inhibition was 3.98%.

Consider `CN1CCN(C(=O)c2ccc(-c3ccc(Br)cc3)o2)CC1`, for which the inhibition was 8.86%.

`Cc1noc(C)c1C(=O)OC(C)C(=O)Nc1ccc2c(c1)OCO2` (configuration not stated): the inhibition is 6.68%.

Regarding `Cc1ccc(C(=O)NCC(=O)NC2CC2)cc1`, the inhibition was -0.69%.

With `O=C(Nc1cccc(NC(=O)c2cccc(F)c2)c1)c1ccccc1`, the inhibition is 16.8%.

Turning to `CCOC(=O)CCCCCC(=O)Nc1ccc2c(c1)CC(=O)N([C@@H](C)CO)C[C@H](C)[C@@H](CN(C)Cc1ccccc1)O2`, the inhibition is 0.83%.

Consider `O=c1[nH]c(=O)c2nc3ccccc3nc2[nH]1`, for which the inhibition was 53.3% (active).

For `O=C(NN=Cc1ccc(N2CCOCC2)cc1)c1cc2ccccc2cc1O`, the inhibition is 8.04%.

`Cc1onc(-c2ccccc2Cl)c1C(=O)NCCn1ccc2ccccc21`: the inhibition was 69.4% (active).

In the case of `C[C@]12CC[C@H](O)CC1=CCC1C2CC[C@@]2(C)C1CC[C@@H]2NC(=O)CCC(=O)O` (some centres not stated), the inhibition was 4.74%.

Take `CCOc1cc(/C=N/NC(=O)c2cccc(S(=O)(=O)N3CCOCC3)c2)ccc1OCC(=O)N(C)C`: the inhibition is 10%.

Regarding `CN(CCO)S(=O)(=O)c1ccc2c(c1)C(=O)c1cc(S(=O)(=O)N(C)CCO)ccc1-2`, the inhibition was 57.6% (active).

With `COc1ccc(/C=C/C(=O)Nc2ccc(C34CC5CC(CC(O)(C5)C3)C4)cc2)cc1OC`, the inhibition was 18.9%.

As to `C=CCNC(=O)c1ccc2c3n(nc2c1)-c1ccc(C)cc1CO3`, the inhibition is 75% (active).

On to `CCN(C(=O)COC(=O)c1ccccc1O)c1cccc2ccccc12`, for which the inhibition is 4.23%.

In the case of `CC(C)NC(=O)Nc1cccc2c1O[C@@H](CN(C)S(=O)(=O)c1ccc(F)cc1)[C@@H](C)CN([C@H](C)CO)C2=O`, the inhibition is 3.93%.

As for `CN(C)CCNC(=O)c1[nH]nc2c1CCc1ccccc1-2`, the inhibition was 3.78%.

In the case of `COc1ccc(CN2C(CC(=O)Nc3cccnc3)c3ccc(C(F)(F)F)cc3S2(=O)=O)cc1` (configuration not stated), the inhibition is 12.3%.

For the compound `COc1cc2ccccc2cc1C(=O)Nc1ccc(N2CCOCC2)cc1`, the inhibition is 63.5% (active).

In the case of `CC(=O)N1CCN(C(=O)c2cccc(S(=O)(=O)Nc3ccc(C)cc3)c2)CC1`, the inhibition is -3.44%.

With `Cc1cc(NC(=O)CSc2nccn2-c2ccc([N+](=O)[O-])cc2)no1`, the inhibition is 70.4% (active).

With `Cc1[nH]n(-c2ccccc2)c(=O)c1/C=N/NC(=O)c1ccoc1C`, the inhibition is 17.4%.

`Cc1ccc(C2(C)NC(=O)N(CC(=O)N3CC(=O)Nc4ccccc43)C2=O)cc1` (configuration not stated): the inhibition is 2.94%.

As for `CC(C)(C)n1cnnc1Sc1ccc([N+](=O)[O-])cn1`, the inhibition is 36.8%.

In the case of `Cc1cc(C(=O)O)ccc1[N+](=O)[O-]`, the inhibition is 1.62%.

In the case of `Cc1nn(-c2ccccc2)c(Cl)c1/C=N/NC(=O)c1nn(C)cc1[N+](=O)[O-]`, the inhibition is 41.5%.

For `CCC(C)(C)NC(=O)C(c1ccccn1)N(C(=O)c1csnn1)c1ccccc1` (configuration not stated), the inhibition is 6.1%.

On to `Cc1ccc(S(=O)(=O)NC[C@H]2O[C@@H](n3cnc4c(N)ncnc43)[C@H](O)[C@@H]2O)s1`, for which the inhibition was -6.3%.

As for `Cc1ccc(NC(=S)N2CCCC(c3ccccc3)=N2)cc1`, the inhibition was 14.4%.

As for `Cc1nnc2n1N=C(c1ccccc1)CS2`, the inhibition is -1.51%.

In general, inhibition refers to the relative decrease from the control value, in per cent.

Values taken from PubChem BioAssay AID485270 (The Scripps Research Institute Molecular Screening Center, 2010).
